Experimental data as given in the supplement of paper PMC10127200.
Counter-ions that a name gives are not always drawn.

Key:
Experiment in all cases: Euclidean distance of Cell Painting phenotypic profile (signed KS, 77 features) to DMSO centroid (dimensionless distance); 5 or 10 uM (library dependent); higher = stronger phenotypic change vs DMSO (phenoactivity)
Conditions in all cases: 48 h
[1] = system: 786-O
How it was run: (§1)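 Library compounds were applied at 10 or 5 uM, depending on the library, with 0.1% DMSO final, for 48 h to five cancer lines and a healthy fibroblast line. After staining, cells were imaged confocally at 20X across 9 fields per well, and Harmony extracted 77 features, each scored as a signed Kolmogorov-Smirnov statistic against vehicle wells on the same plate. Phenoactivity is the Euclidean distance between each profile and the median vehicle profile, with profiles first plate-position corrected, correlation-weighted and averaged over replicates at the top dose.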

[2] = system: A549
How it was run: as §1

[3] = system: DU145
How it was run: as §1

[4] = system: FB
How it was run: as §1

[5] = system: HEPG2
How it was run: as §1

[6] = system: OVCAR4
How it was run: as §1

| Structure (SMILES) | Euclidean distance [1] | Euclidean distance [2] | Euclidean distance [3] | Euclidean distance [4] | Euclidean distance [5] | Euclidean distance [6] |
| --- | --- | --- | --- | --- | --- | --- |
| CN(Cc1cnc2nc(N)nc(N)c2n1)c1ccc(C(=O)N[C@@H](CCC(=O)O)C(=O)O)cc1 [Methotrexate] | 1.77 | 3.08 | 1.05 | 0.72 | 1.55 | 2.57 |
| CCC(=O)OCC(=O)[C@@]1(OC(=O)CC)[C@@H](C)C[C@H]2[C@@H]3CCC4=CC(=O)C=C[C@]4(C)[C@@]3(F)[C@@H](O)C[C@@]21C [Betamethasone Dipropionate] | 1.67 | 2.06 | 2.69 | 2.18 | 0.697 | 1.59 |
| COc1ccc(/C=C/C(=O)Nc2ccccc2C(=O)O)cc1OC [Trans-Tranilast] | 1.43 | 0.649 | 0.604 | 1.18 | 0.865 | 0.917 |
| O=c1ccc2ccc(O)c(O)c2o1 [Daphnetin] | 1.49 | 0.859 | 0.975 | 1.15 | 1.18 | 0.972 |
| NCC(=O)Nc1ccc(-n2nc(C(F)(F)F)cc2-c2ccc3c(ccc4ccccc43)c2)cc1 | 1.57 | 1.4 | 0.783 | 1.33 | 1.34 | 1.38 |
| O=C(O)CCC(=O)Nc1ccc(S(=O)(=O)Nc2nccs2)cc1 [Succinylsulfathiazole] | 0.988 | 0.655 | 0.789 | 1.1 | 1.01 | 2.02 |
| O=C(Nc1ncc(SCCN2CCCC2)s1)[C@]1(c2ccc(S(=O)(=O)C3CC3)cc2)C[C@H]1C1CCCCC1 | 5.07 | 2.38 | 3.02 | 3.03 | 3.45 | 1.44 |
| Cc1nc2n(c(=O)c1CCN1CCC(c3noc4cc(F)ccc34)CC1)CCCC2O (stereo not drawn) [Paliperidone] | 0.901 | 0.427 | 0.828 | 0.783 | 0.494 | 0.895 |
| CCn1c2ccccc2c2cc(Nc3ccnc(NCCCN4CCOCC4)n3)ccc21 | 3.23 | 2.84 | 1.12 | 2.94 | 2.27 | 1.98 |
| CCN(CC)CCCC(C)Nc1c2ccc(Cl)cc2nc2ccc(OC)cc12 (stereo not drawn) [Quinacrine Dihydrochloride Dihydrate] | 4.25 | 5.06 | 4.71 | 6.12 | 4.78 | 4.71 |
| C=CC[C@@H]1/C=C(\C)C[C@H](C)C[C@H](OC)[C@H]2O[C@@](O)(C(=O)C(=O)N3CCCC[C@H]3C(=O)O[C@H](/C(C)=C/[C@@H]3CC[C@@H](O)[C@H](OC)C3)[C@H](C)[C@@H](O)CC1=O)[C@H](C)C[C@@H]2OC [Tacrolimus (FK506)] | 0.986 | 1.47 | 2.38 | 1.07 | 0.59 | 0.647 |
| Oc1cc(O)c2c(c1)OC(c1ccc(O)c(O)c1)C(O)C2 (single isomer, unassigned; (+)) [(+)-Catechin] | 0.785 | 0.904 | 0.506 | 0.842 | 0.247 | 0.849 |
| O=C(O)Cc1cc(I)c(Oc2ccc(O)c(I)c2)c(I)c1 [Tiratricol] | 0.855 | 0.554 | 0.644 | 0.597 | 0.536 | 0.847 |
| Cc1cc(O)c2c(c1)C(=O)c1cccc(O)c1C2=O [Chrysophanic Acid] | 1.36 | 0.646 | 1.3 | 1.64 | 1.34 | 1.43 |
| CN(NC(=O)CC(=O)NN(C)C(=S)c1ccccc1)C(=S)c1ccccc1 [Elesclomol (STA-4783)] | 5.12 | 5.4 | 4.86 | 6.42 | 1.29 | 6.01 |
| CCCCCOc1ccc(-c2ccc(-c3ccc(C(=O)N[C@H]4C[C@@H](O)[C@@H](O)NC(=O)[C@@H]5[C@@H](O)[C@@H](C)CN5C(=O)[C@H]([C@@H](C)O)NC(=O)[C@H]([C@H](O)[C@@H](O)c5ccc(O)cc5)NC(=O)[C@@H]5C[C@@H](O)CN5C(=O)[C@H]([C@@H](C)O)NC4=O)cc3)cc2)cc1 | 0.818 | 0.702 | 1.21 | 0.749 | 1.21 | 1.01 |
| CCn1cc(C(=O)O)c(=O)c2cc(F)c(N3CCNCC3)nc21 [Enoxacin] | 1.03 | 0.783 | 1.59 | 0.837 | 2.02 | 1.35 |
| c1cc(-c2cnn3cc(-c4ccc(N5CCNCC5)cc4)cnc23)c2cccnc2c1 | 5.15 | 5.05 | 4.45 | 6.55 | 5.9 | 6.68 |
| O=C1CN(/N=C/c2ccc(-c3ccc([N+](=O)[O-])cc3)o2)C(=O)N1 [Dantrolene sodium hemiheptahydrate] | 0.731 | 0.894 | 1.67 | 1.21 | 0.638 | 1.31 |
| CC(C)C[C@H](NC(=O)CNC(=O)c1cc(Cl)ccc1Cl)B(O)O | 5.04 | 3.61 | 5.19 | 3.83 | 4.44 | 4.31 |
| COc1cc(N2CCC(N)CC2)ccc1Nc1ncc(Cl)c(-c2c[nH]c3ccccc23)n1 | 2.97 | 3.34 | 2.4 | 4.05 | 2.56 | 2.07 |
| NC(=O)c1cccc(-c2cccc(OC(=O)NC3CCCCC3)c2)c1 | 0.656 | 0.944 | 0.753 | 0.99 | 1.61 | 1.17 |
| CC(C)N(CCCCOCC(=O)NS(C)(=O)=O)c1cnc(-c2ccccc2)c(-c2ccccc2)n1 [Selexipag] | 0.931 | 1.04 | 0.729 | 1.31 | 0.663 | 1.65 |
| COc1cc2c(cc1OC)[C@@H]1Cc3ccc(OC)c(OC)c3CN1CC2 [Rotundine] | 1.84 | 0.769 | 1.07 | 1.26 | 0.595 | 1.2 |

| Structure (SMILES) | Euclidean distance [1] | Euclidean distance [2] | Euclidean distance [3] | Euclidean distance [4] | Euclidean distance [5] | Euclidean distance [6] |
| --- | --- | --- | --- | --- | --- | --- |
| NS(=O)(=O)NCCNc1nonc1/C(=N/O)Nc1ccc(F)c(Br)c1 | 1.34 | 1.13 | 1.07 | 1.35 | 0.971 | 0.884 |
| C[n+]1c2ccccc2nc2ccccc21 [Phenazine methosulfate] | 5.13 | 2.82 | 4.95 | 4.99 | 3.66 | 2.78 |
| Nc1nc(=O)[nH]cc1F [Flucytosine] | 1.25 | 1.12 | 0.998 | 1.16 | 0.392 | 0.975 |
| N[C@H](Cc1ccccc1)C(=O)O [D-Phenylalanine] | 1.65 | 1.05 | 0.814 | 0.864 | 0.733 | 0.852 |
| O=C(COc1cccc2c(=O)[nH]ccc12)c1ccccc1 | 1.49 | 1.09 | 0.747 | 0.832 | 0.68 | 0.6 |
| CCn1cc(C(=O)O)c(=O)c2cc(F)c(N3CCNC(C)C3)c(F)c21 (stereo not drawn) [Lomefloxacin HCl] | 0.907 | 0.839 | 0.681 | 0.822 | 0.796 | 0.657 |
| COc1ccc(-c2cc(=O)c3c(O)cc(O)cc3o2)cc1O [Diosmetin] | 2.12 | 1.03 | 0.892 | 1.37 | 1.25 | 1.26 |
| CN(C)CC[C@H](CSc1ccccc1)Nc1ccc(S(=O)(=O)NC(=O)c2ccc(N3CCN(Cc4ccccc4-c4ccc(Cl)cc4)CC3)cc2)cc1[N+](=O)[O-] | 0.812 | 2.83 | 1.36 | 0.853 | 0.522 | 1.01 |
| Cn1cc(/C=C2\C(=O)Nc3cccnc32)c2ccccc21 | 0.739 | 1.41 | 1.16 | 1.5 | 0.771 | 1.53 |
| CCc1ccc(OCc2ccccc2C(=O)Nc2ccc3nc(C)cc(N)c3c2)cc1 | 4.35 | 4.14 | 3.63 | 5.25 | 5.11 | 4.53 |
| COc1cc2c(cc1OC)-c1cc3ccc(OC)c(OC)c3c[n+]1CC2 [Palmatine] | 0.525 | 0.996 | 0.565 | 0.73 | 1.18 | 0.631 |
| Cn1cc(-c2cnn3c(N)c(Br)c([C@@H]4CCCNC4)nc23)cn1 | 2.18 | 1.1 | 1.19 | 2.96 | 1.35 | 2.36 |
| Nc1ccc(S(=O)(=O)Nc2ncccn2)cc1 [Sodium sulfadiazine] | 1.29 | 0.966 | 1.5 | 1.52 | 0.727 | 1.12 |
| Cn1c(=O)c2c(ncn2CCO)n(C)c1=O [Etofylline] | 1.39 | 0.749 | 1.18 | 1.08 | 0.452 | 1.26 |
| C[C@]1(O)C[C@@H](c2nc(-c3ccc4ccc(-c5ccccc5)nc4c3)c3c(N)nccn32)C1 [OSI-906 (Linsitinib)] | 1.12 | 1.34 | 0.877 | 1.19 | 1.12 | 1.27 |
| C#CCC(Cc1cnc2nc(N)nc(N)c2n1)c1ccc(C(=O)N[C@@H](CCC(=O)O)C(=O)O)cc1 (stereo partly drawn) [Pralatrexate] | 1.51 | 2.98 | 0.922 | 1.25 | 1.73 | 2.44 |
| C[C@@H](NCCCc1cccc(C(F)(F)F)c1)c1cccc2ccccc12 [Cinacalcet HCl] | 1.32 | 1.57 | 1.89 | 1.06 | 1.85 | 1.42 |
| CC(=C(CCOC(=O)C(C)C)SSC(CCOC(=O)C(C)C)=C(C)N(C=O)Cc1cnc(C)nc1N)N(C=O)Cc1cnc(C)nc1N (stereo in doubt) [Sulbutiamine] | 1.35 | 0.871 | 0.854 | 1.12 | 0.637 | 1.49 |
| CCN(CC)CCNC(=O)c1c(C)[nH]c(/C=C2\C(=O)Nc3ccc(-c4csc(-c5ccccc5)n4)cc32)c1C [Amcasertib (BBI503)] | 5.91 | 5.2 | 7.77 | 5.61 | 2.05 | 2.89 |
| Cc1[nH]nc2ccc(-c3cncc(OC[C@@H](N)Cc4ccccc4)c3)cc12 | 4.66 | 4.28 | 3.94 | 5.02 | 3.37 | 5.52 |
| O=C(O)CCc1nc(-c2ccccc2)c(-c2ccccc2)o1 [Oxaprozin] | 1.01 | 0.794 | 0.541 | 0.987 | 1.16 | 1.28 |
| CNC(=O)c1cc(Oc2ccc(NC(=O)Nc3ccc(Cl)c(C(F)(F)F)c3)c(F)c2)ccn1 [Regorafenib Monohydrate] | 2.14 | 2.35 | 1.71 | 1.8 | 1.82 | 1.76 |
| COc1ccc(C[C@@H]2c3cc(OC)c(OC)cc3CC[N@+]2(C)CCC(=O)OCCCCCOC(=O)CC[N@@+]2(C)CCc3cc(OC)c(OC)cc3[C@H]2Cc2ccc(OC)c(OC)c2)cc1OC [Cisatracurium Besylate] | 1.42 | 0.822 | 0.815 | 1.11 | 1.11 | 1.35 |
| O=C(O)c1ccc(N2C(=O)/C(=C\c3ccc(-c4ccc([N+](=O)[O-])cc4)o3)C=C2c2ccccc2)cc1 | 0.841 | 1.23 | 0.74 | 0.72 | 1.83 | 0.995 |
